An excerpt weighted towards active compounds, which were near 6% of everything screened.
Tau fluor counter: counter-screen for tau fibril formation inhibitors; tau K18 P301L Alexa594 fluorescence, heparin fibrillization; Potency, µM (titrated, usually from 57.7 µM), inactives show at the highest dose activity change, negative = decrease; 280,000 compounds, 0.93% hits; also: nearly all actives have a fitted effect of over 55% in size
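Human K18 P301L tau (15 uM unlabeled plus 0.24 uM Alexa 594-labeled, final) in 100 mM sodium acetate pH 7 was mixed with compound and 20 uM heparin and incubated 6 hr at 37 C.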
Tau fibril ThT: blocks human tau fibril formation measured by thioflavin T; P10636; recombinant tau K18 P301L, heparin-induced fibrillization, ThT fluorescence; Potency, µM (series often up to 57.4 µM), for the others: at the top dose activity, negative = inhibition, most hits filed as inhibitors; 270,000 compounds, 2.1% hits; also: nearly all actives have a fitted effect of over 55% in size
Target sequence (P10636 561-689 P618L limits assumed): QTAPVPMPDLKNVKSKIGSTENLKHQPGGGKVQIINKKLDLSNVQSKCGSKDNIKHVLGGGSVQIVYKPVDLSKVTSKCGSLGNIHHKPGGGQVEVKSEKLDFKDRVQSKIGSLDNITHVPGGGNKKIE
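K18 P301L tau (15 uM + 0.24 uM Alexa 594-tagged), heparin 20 uM, NaOAc pH 7, 6 h 37 C; ThT 30 uM, 1 h RT, ex 450/em 510 nm.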
Sfp PPTase inh: blocks B. subtilis Sfp PPTase activity; Biochemical Sfp PPTase activity, qHTS; Potency, µM, inactives show largest response in the series, negative = inhibition, most hits filed as inhibitors; 310,000 compounds, 3.5% hits; AID 1490;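 also: the enzyme is Sfp with the accession as filed and its product quenches rhodamine fluorescence; 0% = enzyme reaction without inhibitor and -100% = no enzyme wells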
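Buffer: 50 mM Hepes-Na pH 7.6, 10 mM MgCl2, 0.01% Nonidet P-40, 0.01% BSA. Enzyme 15 nM, pre-exposed to compound 15 min; substrates then added and fluorescence change tracked over 30 min.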
Tau FP inhib: inhibitors of human tau fibril formation; P10636; K18 P301L tau heparin fibrillization, Alexa594 FP, 6 h; Potency, µM (series often up to 57.7 µM), without a hit: at the top dose activity, negative = inhibition, most hits filed as inhibitors; 280,000 compounds, 0.39% hits; also: nearly all actives have a fitted effect of over 55% in size
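Heparin (20 uM) drove fibril formation of recombinant tau K18 P301L, 15 uM unlabeled with 0.24 uM Alexa 594 label, for 6 hr at 37 C in 100 mM sodium acetate pH 7. Fluorescence polarization (555/632 nm) read 1 hr after 30 uM ThT.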
PLK1 PBD inh: blocks phosphopeptide binding to human PLK1 polo-box domain. Potency, µM, for inactives: max response, negative = inhibition, most hits filed as inhibitors. P53350. Plk1 PBD binding of FITC phosphopeptide, fluorescence polarization. 360,000 compounds, 2.8% hits; also: series mostly up to about 57 µM; nearly all actives have a fitted effect of over 65% in size
VDR inhibitor: vitamin D3 receptor (human) inhibition; P11473; VDR-SRC2-3 peptide fluorescence polarization, 2 h; Potency, µM, inactives show max response, negative = inhibition, most hits filed as inhibitors; 400,000 compounds, 0.93% hits
Target sequence (P11473 whole entry, looked up): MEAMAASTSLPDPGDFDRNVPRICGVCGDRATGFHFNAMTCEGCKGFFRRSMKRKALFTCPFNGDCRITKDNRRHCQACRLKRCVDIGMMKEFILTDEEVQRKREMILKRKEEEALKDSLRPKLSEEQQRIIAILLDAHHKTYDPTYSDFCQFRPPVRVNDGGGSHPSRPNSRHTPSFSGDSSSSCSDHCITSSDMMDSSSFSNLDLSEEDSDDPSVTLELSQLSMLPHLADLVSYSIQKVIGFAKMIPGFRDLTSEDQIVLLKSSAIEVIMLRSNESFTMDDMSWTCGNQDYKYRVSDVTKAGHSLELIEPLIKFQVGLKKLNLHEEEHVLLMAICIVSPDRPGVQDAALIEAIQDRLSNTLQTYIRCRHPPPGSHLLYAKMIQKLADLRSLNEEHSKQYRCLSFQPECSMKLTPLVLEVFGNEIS
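Fluorescence polarization assay of small-molecule disruption of VDR binding to coregulator peptide SRC2-3. Compounds and controls pin-transferred, then read after 2 h incubation at ambient room temperature.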
The depositor's hits bear a star; ? = inconclusive; nt = not tested or not shown; ! = not confirmed by another sample; [ ] = dose if it differs, or a comment. Calls follow the shape of the dose curve; as a rule, active = well fitted curve in the direction sought with a large enough effect; inconclusive = small, poorly fitted or top-dose-only effect, or another doubt; inactive = no such curve, though single readings can be large; an effect the other way counts as inactive or inconclusive. Unless noted, % is scaled to controls: 0 for no effect and ±100 for the full control effect; potency is read from the fitted curve at half-maximal effect.

SMILES	Tau fluor counter	Tau fibril ThT	Sfp PPTase inh	Tau FP inhib	PLK1 PBD inh	VDR inhibitor
CC(C)CCNC(=O)CNC(=O)[C@@H](C)NC(=O)[C@@H](N)Cc1ccc(O)cc1	nt	nt	2.1%	nt	nt	-1.5%
Cc1cc(/C=C2\C(=O)NC(=O)N(Cc3ccco3)C2=O)c(C)n1-c1ccc(O)cc1	-6.4%	0.7%	?	-3.6%	-28.6%	29.8%
CN1C[C@H](C(=O)N[C@]2(C)O[C@@]3(O)[C@H]4CCCN4C(=O)[C@H](Cc4ccccc4)N3C2=O)C[C@H]2c3cccc4[nH]cc(c34)C[C@@H]21	7.08µM*[quencher]	?	-14.3%	7.3%	nt	nt
CCCN1CCCC2Cc3nc(N)ncc3CC21 (stereo not drawn)	-2.2%	1.1%	19.1%	-2.0%	nt	-0.5%
O=S(=O)(Nc1c(O)ccc2ccccc12)c1ccc(F)cc1	nt	nt	nt	nt	10.6µM*	-11.6%
Cc1ccc(OCCOc2cccc(C=C3C(=O)NC(=O)NC3=O)c2)c(C)c1	nt	nt	50.1µM*	nt	5.32µM*	?
CC(N)(COP(=O)(O)Oc1ccccc1)C(=O)O (stereo not drawn)	-5.0%	-0.6%	?	1.5%	nt	22.9%
COc1cccc(CN2CCc3nc(N4CCN(c5ncccn5)CC4)ncc3C2)c1	-4.0%	?	nt	-3.1%	nt	9.1%
O=C1NC(=S)NC(=O)C1C1CCCCC1	-4.8%	-3.3%	79.4µM*	?	-26.0%	?
Cc1ccc(C(=O)Nc2c(C(=O)Nc3ccc(C)c(C)c3)sc3nc(C)cc(C)c23)cc1	?	?	nt	-13.6%	nt	-9.0%
C=C(C)c1cc2cc(C(C)=O)c(O)cc2o1	-10.2%	?	-18.5%	-9.6%	nt	-2.6%
CCOC(=O)c1ccc(-n2c(N)c(C(=O)NCC3CCCO3)sc2=S)cc1 (stereo not drawn)	-10.5%	-14.8%	31.6µM*	7.4%	11.9µM*	?
CC(=O)C(O)C(c1ccccc1)c1c(O)c2ccccc2oc1=O (stereo not drawn)	nt	nt	9.4%	nt	nt	4.5%
COc1cc(-c2nc3ccc(Cl)cn3c2Nc2ccc3c(c2)OCCO3)ccc1O	10µM*[quencher]	?	nt	12.6%	nt	-1.5%
C[C@@H]1O[C@@H](O[C@H]2CC[C@]3(C=O)C4CC[C@]5(C)[C@@H](C6=CC(=O)OC6)CC[C@]5(O)[C@@H]4CC[C@]3(O)C2)[C@H](O)[C@H](O)[C@H]1O (stereo partly drawn)	-7.2%	-4.7%	4.2%	1.4%	nt	-0.6%
CN1c2ccc([N+](=O)[O-])cc2CC2(C(=O)NC(=O)N(c3ccc(Br)cc3)C2=O)C1c1ccccc1 (stereo not drawn)	-14.2%	15.8µM*	13.7%	-1.0%	?	-20.7%
COc1cc2c(cc1OC)-c1c(OC)c(OC)c(CO)c3c1C(C2)N(C)CC3 (stereo not drawn)	-3.4%	-2.6%	-0.5%	-3.3%	nt	nt
O=C(O)c1ccc(Cl)nc1	6.0%	6.1%	7.2%	10.7%	18.9µM*	-2.2%
Cc1cccc(-n2c(=S)[nH]c3ccccc3c2=O)n1	1.5%	0.8%	50.1µM*	-0.3%	-13.8%	-13.0%
COc1ccc(Nc2nc3ccc(C)cc3cc2C#N)c(OC)c1	-6.9%	-6.4%	-5.7%	2.9%	-15.9%	52.7%
C=C1C/C(=C\C)C(=O)O[C@@H]2CCN3CC=C(COC(=O)[C@@]1(C)O)[C@H]23	nt	nt	13.9%	nt	nt	13.8%
CCOc1cc(/C=C2\C(=O)NC(=O)N(CCc3ccc(F)cc3)C2=O)ccc1O	-38.5%	nt	70.8µM*	?	1.68µM*	?
COc1ccc(N2C(=O)C(Cl)=C(N3CCN(Cc4ccccc4)CC3)C2=O)cc1	-29.9%	25.1µM*	2.1%	28.2µM*	-7.7%	-1.2%
COc1ccc(CC(=O)Nc2ccc(C#N)c(Cl)c2)cc1S(=O)(=O)N1CCOCC1	nt	nt	50.1µM*	nt	4.1%	10.3%
CN(C)c1ccc(/C=C2/C(=O)NC(=O)N(CCc3ccc(F)cc3)C2=O)cc1	1.5%	?	-22.7%	-9.8%	5.97µM*	?
SMILES	Tau fluor counter	Tau fibril ThT	Sfp PPTase inh	Tau FP inhib	PLK1 PBD inh	VDR inhibitor
CC1CCC2C(C)C(=O)OC3OC4(C)CCC1C32OO4 (stereo not drawn)	-12.9%	-6.4%	89.1µM*!	-17.7%	-1.3%	14.7%
C[C@]12C=CC(=O)C=C1CC[C@@H]1C2=CC[C@]2(C)[C@@H](C(=O)CN3CCN(c4cc(N5CCCC5)nc(N5CCCC5)n4)CC3)CC[C@@H]12	nt	nt	nt	nt	-16.6%	2.82µM*
CCOc1ccc(N2C(=O)NC(=O)/C(=C\c3ccc(N4CCCCC4)o3)C2=O)cc1	-3.3%	-3.4%	-7.1%	4.0%	79.9%	0.8%
N#Cc1ccc(CN2CCC3(CC2)CCN(C(=O)Oc2ccccc2)CC3)cc1	nt	nt	7.1%	nt	nt	2.0%
CN(CCc1ccc(Cl)c(Cl)c1)[C@H]1CCCC[C@H]1N1CCCC1	-2.2%	-7.7%	?	-3.9%	nt	?
O=C(CN1C(=O)CN=C(c2ccccc2)c2ccccc21)NCc1ccco1	-2.4%	8.2%	9.5%	-2.3%	-11.9%	-7.2%
NCc1cccnc1	nt	nt	4.8%	nt	nt	3.3%
Cc1ccc(Cl)cc1N1CCN(c2ncnc3c2nc2n3CCCC2)CC1	-13.8%	?	nt	-12.9%	nt	15.8%
CN1C(=O)/C(=C\c2ccc(N3CCCCC3)o2)C(=O)NC1=S	-8.2%	?	-14.0%	-10.6%	68.2%	-0.6%
CN(C)/C=C1/C(=O)NC(=O)N(CCNc2ncc(C(F)(F)F)cc2Cl)C1=O	-8.7%	15.8µM*	-12.3%	?	?	-3.9%
C=C(C=O)C[C@@H]1C[C@H](O)C2OC3C[C@]4(C)OC5/C=C\CC6OC7C(CC=CCC6OC5CCCC4OC3CC2O1)OC1CC2OC3CC(=O)OC3C[C@@H](C)C[C@@]2(C)OC1C[C@@H]7C (stereo partly drawn)	-14.9%	3.55µM*	-0.7%	3.98µM*	?	?
CCc1ccc(N2C(=O)NC(=O)/C(=C\c3cccn3CCOc3ccc(C(C)C)cc3)C2=O)cc1	-6.5%	?	4.7%	-6.6%	-6.6%	?
c1ccc2c(CCNC3CCCCC3)c[nH]c2c1	4.8%	1.6%	50.1µM*	7.3%	-4.2%	10.2%
CC(=O)N1CCN(Cc2ccc(Cl)nc2)CC1	nt	nt	0.6%	nt	0.1%	3.0%
O=C1CC(=O)N(Cc2ccccc2)C(=S)N1	nt	nt	-4.0%	nt	-22.0%	-18.1%
O=C1NC(=O)C(=Cc2cn(CCOc3ccc4c(c3)OCO4)c3ccccc23)C(=O)N1	-22.5%	?	-14.0%	-13.8%	-0.2%	3.1%
Cc1nn(-c2ccccc2)c(Cl)c1C1C(C#N)=C(N)Oc2c1c(=O)oc1ccccc21 (stereo not drawn)	?	-17.4%	10.9%	-16.3%	-0.5%	-8.2%
C=C(C)[C@H]1O[C@H]2CC[C@@]3(C)[C@@](O)(CC[C@H]4[C@@H]5OC(C)(C)[C@H]6C[C@@H]7C(=C)Cc8c(Cl)cc9[nH]c(c5c9c8[C@@]76O)[C@@]43C)[C@]23O[C@@H]3[C@H]1O	?	-15.0%	16.3%	5.9%	nt	-0.6%
COc1ccc(C2=C(C(C)=O)Sc3nnc(-c4ccc(C)cc4)n3N2C(C)=O)cc1OC	?	?	nt	-14.6%	nt	7.5%
